{
  "source": "PubChem BioAssay",
  "note": "Where “and” joins values, the source holds several entries; their conditions need not be identical. Equal values may be shown once. A structure can be active in one record and inactive in another. Calls of active or inactive are those of the source.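 How the source made its calls: active means growth inhibition above 50% at the single 2 µM test dose, taken to imply half-maximal potency below 2 µM; inactive means the rest.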",
  "data": [
    {"test": "antimalarial activity against Dd2 strain (AID 2302);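 further: 0% = DMSO untreated growth and 100% = chloroquine plus artemisinin killed control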", "settings": "P. falciparum Dd2 in RBCs, LDH growth readout, 72 h; at 2 µM; stronger effect = higher value", "values": [
      {"smiles": "COc1ccc2nc(C)cc(NN=Cc3ccccc3Cl)c2c1", "growth inhibition": "100% (active)"},
      {"smiles": "COc1ccccc1NC(=O)c1cc(C(=O)c2cc(Cl)ccc2O)cn(-c2ccccc2OC)c1=O", "growth inhibition": "31% (inactive)"},
      {"smiles": "CCc1c(C)nc2nc(Cc3cccc(F)c3)nn2c1N1CCN(c2ccccn2)CC1", "growth inhibition": "98% (active)"},
      {"smiles": "COc1ccc(NC(=O)NC2CCN(CCCOc3ccnc4cc(Cl)ccc34)C2)cc1OC", "note": "(stereo not given)", "growth inhibition": "16% (inactive)"},
      {"smiles": "CN1CCCN(Cc2ccc(-c3cccc(NC(=O)c4ccc(F)cc4)c3)cc2)CC1", "growth inhibition": "8% (inactive)"},
      {"smiles": "Cc1cc(NCC2CCN(CC3CCCCC3)C2)nc(Nc2ccc(Br)cc2)n1", "note": "(stereo not given)", "growth inhibition": "78% (active)"},
      {"smiles": "Cc1cccc2[nH]c(-c3ccc(-c4cccc(NC(=O)NCc5cccc(F)c5)c4)cc3)nc12", "growth inhibition": "5% (inactive)"},
      {"smiles": "CCOC(=O)C(C)(C)Oc1ccc(C(=C2CC(C)(C)CC(C)(C)C2)c2ccc(O)cc2)cc1", "growth inhibition": "78% (active)"},
      {"smiles": "CN(C)CCCN(C)C(=O)c1cc2cc(-c3ccccc3)ccc2n1S(=O)(=O)c1ccccc1", "growth inhibition": "66% (active)"},
      {"smiles": "CCN(CC)c1cc(C)c2cc(NC(=O)c3cc(=O)c4ccccc4o3)ccc2n1", "growth inhibition": "67% (active)"},
      {"smiles": "COc1ccc(Cl)cc1N1CCN(CCCNC(=O)c2ccc(-c3nc4cc5ccccc5cc4[nH]3)c(F)c2)CC1", "growth inhibition": "62% (active)"},
      {"smiles": "O=S(=O)(NCCN1CCCC1)c1cccc(-c2ccccc2CNC2Cc3ccccc3C2)c1", "growth inhibition": "76% (active)"},
      {"smiles": "CCCC(C)NC(=O)C(N)Cc1cccc(I)c1", "note": "(stereo not given)", "growth inhibition": "65% (active)"},
      {"smiles": "CCCCCCCCNc1c2ccc(Cl)cc2nc2ccc(OC)cc12", "growth inhibition": "96% (active)"},
      {"smiles": "CN1CCC(C(=O)Nc2cccc(-c3ccc(-c4nc5ccc(C(F)(F)F)cc5[nH]4)s3)c2)CC1", "growth inhibition": "95% (active)"},
      {"smiles": "Cc1cc(NCCC(=O)NCCc2ccccc2)nc(NCCc2ccc(F)cc2)n1", "growth inhibition": "7% (inactive)"},
      {"smiles": "CCCC(C)Nc1nc(C)cc(N[C@@H](CC(C)C)C(=O)NCCOc2ccccc2)n1", "note": "(stereo not given in full)", "growth inhibition": "28% (inactive)"},
      {"smiles": "CN(C)CCNC(=O)N1CCCN(c2ncnc3cc(-c4ccccc4)sc23)CC1", "growth inhibition": "37% (inactive)"},
      {"smiles": "CC(=O)Nc1cccc(C(=O)Nc2cccc(-c3cccc(-c4nc5ccccc5[nH]4)c3)c2)c1", "growth inhibition": "66% (active)"},
      {"smiles": "CC(CN(C)C)C(=O)Nc1ccc(-c2cccc(-c3nc4ccccc4[nH]3)c2)cc1", "note": "(stereo not given)", "growth inhibition": "57% (active)"},
      {"smiles": "O=C(/C=C/c1ccc(Cl)c(Cl)c1)NCCCCCN1CCC(NC(=O)Nc2ccccc2Cl)CC1", "growth inhibition": "23% (inactive)"},
      {"smiles": "CCc1cc2c(N)nc(N)nc2nc1-c1ccccc1", "growth inhibition": "-1% (inactive)"},
      {"smiles": "CC(C)CNCc1cccc(-c2cccc(CNCCCN3CCN(C)CC3)c2)c1", "growth inhibition": "7% (inactive)"},
      {"smiles": "Clc1ccc2c(NCCNc3ccnc4cc(Cl)ccc34)ccnc2c1", "growth inhibition": "96% (active)"},
      {"smiles": "CC(C)(C)c1ccc(NC(=O)c2cccc(CN3CCCN(Cc4ccc(F)cc4)CC3)c2)cc1", "growth inhibition": "2% (inactive)"},
      {"smiles": "COc1ccc(CNCc2ccc(F)cc2)cc1-c1ccc(OC)c(S(=O)(=O)NCCN2CCCC2)c1", "growth inhibition": "88% (active)"},
      {"smiles": "NC1=NC(c2ccccc2)(c2ccccc2)C(=O)N1CC1CCC1", "growth inhibition": "74% (active)"},
      {"smiles": "O=C1C(c2ccccc2)=C(Nc2cc(Cl)cc(Cl)c2)c2ccccc21", "growth inhibition": "94% (active)"},
      {"smiles": "Cc1cc(C2CCN(CCCCNC(=O)c3ccc(NC(=O)c4ccc(Cl)cc4)cc3)CC2)c(C)cc1OCc1cccnc1", "growth inhibition": "90% (active)"},
      {"smiles": "C=C[C@H]1CN(CCCCCCC)CC[C@H]1CCN(C)c1ccnc2ccc(OC)cc12", "growth inhibition": "93% (active)"},
      {"smiles": "COc1ccc(CN(C)CCCSc2ccc(NC(=O)c3cccc4c(=O)cc(-c5ccccc5)[nH]c34)cc2)cc1OC", "growth inhibition": "94% (active)"},
      {"smiles": "CC(=O)N1N=C(c2ccc(Cl)cc2)Sc2c1nc(C1CCCCC1)n2C(C)=O", "growth inhibition": "67% (active)"},
      {"smiles": "OC(CNc1ccnc(Nc2cccc(Cl)c2)n1)c1cccc(C(F)(F)F)c1", "note": "(stereo not given)", "growth inhibition": "98% (active)"},
      {"smiles": "CCc1cc(I)c2c(c1)C(NCCCNc1cc(=O)c3ccccc3[nH]1)CCN2", "note": "(stereo not given)", "growth inhibition": "32% (inactive)"},
      {"smiles": "O=C1C(c2ccccc2)=C(Nc2ccc(Cl)cc2)c2ccccc21", "growth inhibition": "59% (active)"},
      {"smiles": "Cc1cc(CNCCCCCCCNCc2cccc([N+](=O)[O-])c2)ccc1O", "growth inhibition": "-5% (inactive)"},
      {"smiles": "Cc1[nH]c2cccc(F)c2c(=O)c1Cc1ccc(Cl)cc1", "note": "(tested in a mixture with another compound)", "growth inhibition": "94% (active) and 92% (active)"},
      {"smiles": "COc1ccc2ncc(F)c(CCN3CCC(CNC(=O)C(=O)c4c[nH]c5ccccc45)CC3)c2n1", "growth inhibition": "99% (active)"},
      {"smiles": "O=C(Nc1ccc(Cn2ncc(N3CCCNCC3)c(Cl)c2=O)cc1)Nc1ccc(-c2ccccc2)cc1", "growth inhibition": "41% (inactive) and 51% (active)"},
      {"smiles": "CC(=O)N/N=C/[C@H](CCc1ccccc1)NC(=O)[C@H](CC(C)C)NC(=O)c1ccc(OCCN2CCOCC2)cc1", "growth inhibition": "87% (active)"}
    ]}
  ]
}
